Experimental data as given in PubChem BioAssay AID772 (SRMLSC, 2007).
The whole screen tested about 3,300 compounds, of which about 20 (0.6%) were called active.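 How the source made its calls: active means growth inhibition above 90%, meaning viable cell count cut by more than 90% versus vehicle controls; inactive means growth inhibition below 90%.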 The full list was thinned out, with actives kept by preference.

Test: HT29 colon tumor cell growth inhibition, primary screen, imaging, high content imaging, 72 h, CellTiter-Glo (AID 772);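 on condensed nuclei: condensed means nuclear area below control median minus 1.5 SD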
Conditions: HCS imaging cell count, at 10 µM, stronger effect = higher value; for condensed nuclei: measured here: percent cells with condensed nuclei
[1] = measured here: ATP CellTiter-Glo viability

SMILES	growth inhibition	growth inhibition [1] [%]	condensed nuclei [%]
COc1cccc(OC)c1OCCN1CCN(C(=O)c2ccco2)CC1	18.1% (inactive)	7.71	3.57
COc1cc2c(C(=O)N3CCN(c4ccccc4)CC3)c(C)oc2cc1Br	-0.57% (inactive)	-11.3	5.92
Fc1ccc2[nH]c3c(N4CCN(C5CCCCC5)CC4)ncnc3c2c1	86.8% (inactive)	96.8	43.8
CCN(CC)c1ccc2cc(C(=O)Nc3ccccn3)c(=O)oc2c1	12.7% (inactive)	-23.3	5.56
Clc1ccc(-n2ncc3c(NCc4cccs4)ncnc32)cc1	-12.9% (inactive)	-9.82	2.28
Cc1ccc2[nH]c3c(N4CCN(Cc5ccccc5)CC4)ncnc3c2c1	50.9% (inactive)	7.07	2.3
CC(NC(=O)NCc1cccnc1)(C(F)(F)F)C(F)(F)F	-58% (inactive)	-34.9	7.24
Cc1cc2c(c(=O)n1CC1CCCO1)C(c1ccc3c(c1)OCO3)C(C#N)=C(N)O2 (stereo not drawn)	-29.9% (inactive)	-39	2.84
CCN(CC)CCOC(=O)c1c(C)n(C)c2ccc(OC)cc12	-57.1% (inactive)	-23	3.82
CNc1nc(C)c(C#N)cc1C(C)=O	82.9% (inactive)	37.9	1.85
C=CCNc1nc(C2(C)CC3(CC(C)(C)OC3=O)C(=O)O2)cs1 (stereo not drawn)	-18.2% (inactive)	-56.2	1.83
COc1cc2nc(N3CCN(C(=O)C4CCCO4)CC3)nc(N)c2cc1OC (stereo not drawn)	-61.2% (inactive)	-20.9	2.06
CN1CCN(c2ncnc3c2[nH]c2ccc(F)cc23)CC1	27.9% (inactive)	14.8	6.32
Cc1ccc2cc(CN(C(=O)c3ccco3)c3ccccc3C)c(=O)[nH]c2c1	-61.6% (inactive)	-59.5	2.77
CC(C)N=c1cc2n(-c3ccc(Cl)cc3)c3ccccc3nc-2cc1Nc1ccc(Cl)cc1	39.7% (inactive)	87	30.8
Cn1c(Cl)nc2c1c(=O)n(Cc1cccc(Br)c1)c(=O)n2C	58.3% (inactive)	38	20.4
CCCCC(CCC(=O)Nc1ccc(C(=O)OC)cc1)C(=O)O (stereo not drawn)	37.5% (inactive)	-7.18	1.33
Cc1nc2sccn2c(=O)c1CCN1CCC(=C(c2ccccc2)c2ccc(F)cc2)CC1	29.7% (inactive)	6.78	5.93
COc1ccc(C2CC(=O)c3sc(N)nc3C2)cc1 (stereo not drawn)	57.6% (inactive)	22.2	1.99
CCCCCNC(=O)C(C#N)c1nc2ccccc2nc1N1CC(C)OC(C)C1 (stereo not drawn)	31% (inactive)	-14.9	8.13
Cc1cc(COc2ccccc2OCCN2CCN(C)CC2)no1	4.14% (inactive)	10.2	1.56
COCCN(CCOC)C(=O)C12CCC(C)(C(=O)C1)C2(C)C (stereo not drawn)	31.4% (inactive)	-4.4	10.7
COc1cc2nc(N3CCN(C(=O)C4COc5ccccc5O4)CC3)nc(N)c2cc1OC (stereo not drawn)	96% (active)	83.5	21.8
N#Cc1nc(COc2ccc(Br)cc2)oc1N1CCCC1	31.9% (inactive)	-4.22	13.2
Cc1ccc(C2/C(=C(/O)c3cnn(-c4ccccc4)c3C)C(=O)C(=O)N2CCN2CCOCC2)o1 (stereo not drawn)	-41.7% (inactive)	-16.4	5.65
Cc1ccc2[nH]c3c(N4CCN(Cc5ccc6c(c5)OCO6)CC4)ncnc3c2c1	73.7% (inactive)	96.6	29.9

SMILES	growth inhibition	growth inhibition [1] [%]	condensed nuclei [%]
COCCCn1c2nc3ccccc3nc2c2c(=O)n(-c3ccccc3OC)c(C)nc21	-36.8% (inactive)	-45.7	1.23
CCCCCOc1ccccc1C(=O)NCC(=O)O	-69.1% (inactive)	-28.9	1.44
Cc1nc(/N=C(\N)Nc2ccccc2)nc2ccccc12	-39.5% (inactive)	-11.8	3.28
COn1c(SC2CCCCC2)nc2ccccc2c1=O	52.3% (inactive)	29.2	12.3
Clc1ccccc1-c1nn2c(-c3ccccn3)nnc2s1	-1.22% (inactive)	21.5	15.7
O=C1CC(c2ccccc2)n2nc(NS(=O)(=O)c3ccccc3)nc2N1 (stereo not drawn)	6.12% (inactive)	25.8	5.04
CC(C)CC(NC(=O)OC(C)(C)C)C(=O)NCc1ccccc1 (stereo not drawn)	9.38% (inactive)	-13	1.7
COC(=O)C1=C(C)N=C2SC(C)C(=O)N2C1/C=C/c1ccccc1OC (stereo not drawn)	-57.1% (inactive)	-59.2	1.79
CCN(CC)C(=O)C1CCN(c2ncnc3c2cnn3-c2ccc(C)cc2C)CC1	63.8% (inactive)	64.7	6.87
O=C(NC1CCCCC1)N1CCSC1=Nc1ccccc1	54.8% (inactive)	12.5	9.09
Cc1ccc(OCc2nnc(NC(=O)c3ccco3)s2)c(C)c1	-8.86% (inactive)	-6.84	11.2
CCOc1ccc2nc(NC(NC(C)=O)(C(=O)OC)C(F)(F)F)sc2c1 (stereo not drawn)	-16.9% (inactive)	18.6	3.93
c1ccc(CN2CCN(c3ncnc4c3[nH]c3ccccc34)CC2)cc1	93.4% (active)	88.4	27.8
COC(=O)c1ccccc1NC(=O)CSc1nnc(-c2ccncc2)o1	11.7% (inactive)	-27.3	4.89
CCOC(=O)C1=C(N)n2c(s/c(=C\c3ccco3)c2=O)=C(C(=O)OC(C)C)C1c1ccco1 (stereo not drawn)	50% (inactive)	-8.27	23.3
Cc1nn(C)cc1C1C2=C(CC(C)(C)CC2=O)OC2=C1C(=O)CC(C)(C)C2	-19.8% (inactive)	-38.9	2.88
COc1cccc(-c2nc(NCCN3CCOCC3)c3ccccc3n2)c1O	38% (inactive)	86.2	23.4
N#Cc1nc(COc2ccc(Cl)cc2)oc1N1CCN(Cc2ccccc2)CC1	85.7% (inactive)	70.5	7.69
CCCOc1ccc(CSC(CC(=O)O)C(=O)O)cc1 (stereo not drawn)	-29% (inactive)	-72.1	0.98
Cc1ccccc1N1C(=O)CC(Sc2nnc(-c3ccccc3)o2)C1=O (stereo not drawn)	-77.9% (inactive)	-47.7	3.38
C=CCOC(=O)C(C#N)c1nc2ccccc2nc1N1CCN(c2ccccc2OCC)CC1 (stereo not drawn)	-8.05% (inactive)	-23.8	3.97
N/C(CCN1CCCCC1)=N/O	20.8% (inactive)	13.8	6.52
Cc1cccc(-n2ncc3c(NCc4ccco4)ncnc32)c1	88.8% (inactive)	83.6	12.1
CC1(C)CC(=O)C2=C(C1)Oc1nc3ccccc3cc1C2C(C#N)C#N (stereo not drawn)	92.5% (active)	71.1	0
COC(=O)CC1SC(=O)NC1=O (stereo not drawn)	-1.44% (inactive)	-13	4.51
